# Data: ChEMBL document CHEMBL4513216, “Probing the Open Global Health Chemical Diversity Library for Multistage-Active Starting Points for Next-Generation Antimalarials” (ACS Infect Dis, 2020)
# Among all 69,000 compounds or so, about 8,600 (12%) showed an effect of 50% or more. The full list was thinned out, with strong results kept by preference.
# Test system: Plasmodium berghei
# Assay: Screen against P. berghei liver stage (PbLuc), transformed with Luciferase, at 10uM
# Type: functional, HepG2
# Conditions: tested at 10 uM
row,Structure (SMILES),INHIBITION
1,O=C(c1ccc(Cn2cnnn2)cc1)N1CCC(c2ccncc2)CC1,-23%
2,CN(Cc1nc(-c2ccco2)no1)C1CCCN(c2cccnn2)C1 (centres undefined),20.1%
3,Cn1[nH]c(C2CCCN(C(=O)CO)C2)cc1=O (centres undefined),29%
4,CN(C)C(C(=O)N1CCC(c2ncc[nH]2)CC1)c1ccc2c(c1)OCO2 (centres undefined),14.3%
5,Cc1cc(CN2C[C@@H]3CC[C@H]2CN(C2Cc4ccccc4C2)C3)on1,64.5%
6,Cc1nc(C)n(C2CCCN(C(=O)Cc3cn4ccccc4n3)C2)n1 (centres undefined),25.4%
7,CN(C)CCOCc1ncn2c1CN(c1ncc(F)cn1)CCC2,23.3%
8,O=C(CSCC1CC1)N1CCC2(CCCN(C3CCOCC3)C2=O)C1 (centres undefined),1.48%
9,CN(Cc1ccncn1)c1nccc(CCC(F)(F)F)n1,59.3%
10,CN(CCNC(=O)NCc1ccsc1)C1CCCC1,-43.5%
11,COCCn1cc(CC(=O)Nc2nc3c(s2)CCC3)c2ccccc21,-51.3%
12,O=C(NCCNc1ncccn1)C1CC(=O)N(Cc2ccccc2)C1 (centres undefined),-24.2%
13,Cc1cc2nc(SCC(=O)N3CCOCC3)n(C(C)C)c(=O)c2[nH]1,47.4%
14,COC(=O)[C@@H]1Cc2[nH]cnc2CN1Cc1cc2ccccc2o1,56.8%
15,COCCC1(C(=O)O)CCCN(CCc2ccccc2)C1 (centres undefined),31.6%
16,NC(=O)c1nc2c(s1)CCN(C(=O)Nc1cccc(Cl)c1)CC2,80.2%
17,CCN1CCN(C(=O)NCc2cc[nH]n2)CC1,-29.7%
18,CN(C)S(=O)(=O)c1ccc(CNC(=O)C2CC(=O)N(C(C)(C)C)C2)cc1 (centres undefined),-3.305%
19,FC1(F)CCNCC12CCN(c1cccnc1)C2 (centres undefined),33%
20,c1cnnc(N2CCCC2CNCc2nc(-c3cccs3)no2)c1 (centres undefined),31.9%
21,Cc1c(I)cccc1C(=O)NCc1ncc[nH]1,57%
22,CC1(C)CN(C(=O)Nc2cc(C(F)(F)F)c[nH]c2=O)CCO1,4.97%
23,Cc1nn(-c2ccccc2)c2c1C(c1ccc(C(=O)O)cc1)CC(=O)N2 (centres undefined),32.7%
24,CC(=O)N1CCCN(C(=O)NC(C)Cn2cccn2)CC1 (centres undefined),21.6%
25,O=C(O)c1cnc(N2CCC(O)CC2)nc1COc1cccc(F)c1,6.67%
26,CC(C)(O)CCc1cccc(C(=O)N2Cc3cnn(CCO)c3C2)c1,14%

row,Structure (SMILES),INHIBITION
1,CCNc1cc2c(nn1)CCN(C(=O)Cc1ccc(C)s1)C2,37.4%
2,CN(C)C(=O)N1CCOCC2(CCN(c3ncccn3)C2)C1 (centres undefined),-5.29%
3,CN(C)C(=O)C1CCCN1CCCNC(=O)c1ccccc1Cl (centres undefined),42.5%
4,CN(C)S(=O)(=O)N1C[C@@H](OCc2cccnc2)[C@H]2OCCC[C@H]21,11.6%
5,Cc1cc(C(=O)NCc2ccc(F)cc2)c2c(C3CCNC3)noc2n1 (centres undefined),41.6%
6,CN1[C@H](CN2CCCC2)C[C@@H]2CN(C(=O)Cc3ccsc3)CC[C@@H]21,-8.51%
7,CCc1nnc2n1CCN(C(=O)c1cn(-c3ccccc3)nn1)C2,-1.15%
8,Cc1cc(NC(=O)CN2CCC(N(C)Cc3ncc(C)o3)C2)n(C)n1 (centres undefined),-29.9%
9,c1cnnc(N2CCCC(NCc3nc(-c4ccco4)no3)C2)c1 (centres undefined),55.5%
10,O=C(c1ccc(S(=O)(=O)NCc2ccncc2)cc1)N1CCNCC1,19.5%
11,CCCS(=O)(=O)N1CC(=O)N(CCCc2ccccc2)CC(O)C1 (centres undefined),48.7%
12,Cc1ncc(CNC2CC(=O)N(CCc3ccc(F)cc3)C2)n1C (centres undefined),14.5%
13,O=S1(=O)NCC2(CCN(Cc3ccncc3)CC2)Oc2ncccc21,44.1%
14,COc1ncccc1CNC(=O)N1CCCC1c1ccsc1 (centres undefined),-24.2%
15,O=C([C@@H]1Cc2[nH]cnc2CN1Cc1cc2ccccc2o1)N1CCCC1,-67.6%
16,CC(C)(C)S(=O)(=O)c1ccc(N2CCC(n3ccnc3)CC2)cn1,34.5%
17,CC(CNC(=O)OC(C)(C)C)N(C)C(=O)COc1ccccc1C#N (centres undefined),15.9%
18,CCc1ccc(CN2CC[C@@H]3CN(S(C)(=O)=O)CCO[C@@H]3C2)o1,42.6%
19,Cn1ncc2c1C(COCC1CC1)N(C(=O)c1ccncn1)CC2 (centres undefined),47.4%
20,CCN(C)C[C@@H]1CN(C(=O)c2cc(-c3ccc(F)cc3)n[nH]2)C[C@@H]1CO,43.9%
21,c1cnnc(N2CCCC(NCc3cccc4c3OCO4)C2)c1 (centres undefined),53.7%
22,Cc1cnn(CCNCc2ccc(OCc3csc(C)n3)cc2)c1,-37.9%
23,O=C(NCC1COCc2c(-c3ccncc3)nnn2C1)[C@H]1CCCO1 (some centres undefined),-34.6%
24,CN(C)c1ncnc2c1CCN(C(=O)c1sccc1S(N)(=O)=O)C2,-9.18%
25,Fc1cc(CN2CCCC2Cn2cncn2)c2ncccc2c1 (centres undefined),11.8%
26,Cn1cccc1C(=O)NCc1ccnc(C2CCCOC2)n1 (centres undefined),39.8%

row,Structure (SMILES),INHIBITION
1,CC[C@H](C)[C@H](NC(=O)c1ccc(-n2cnnn2)cc1)C(=O)OC,61.2%
2,Cn1ccc2c(C(=O)NC3CN4CCC3CC4)cccc21 (centres undefined),32.2%
3,CCCC1(CO)CCCN(c2ncccc2F)C1 (centres undefined),-29.9%
4,CO[C@@H]1CCN(Cc2c(C)noc2C)[C@@H]2CN(Cc3cccnc3)C[C@@H]21,22.6%
5,CCc1[nH]c2c(CNc3nc(C)cc(NC)n3)cc(C)cc2c1C,85.1%
6,COCCN1CCCN(C(=O)NC(C)Cn2ccnc2)CC1 (centres undefined),26.3%
7,COc1ccc(OCCNCCn2cccn2)cc1,0.932%
8,NCc1cccc(-c2cccnc2C(=O)NCCN2CCOCC2)c1,25.8%
9,COc1cccc2c(C)c(C(=O)N3CCNCC3C(N)=O)[nH]c12 (centres undefined),24.35%
10,CCOC1COC2(CCN(Cc3ccc4c(c3)OCO4)CC2)C1 (centres undefined),24.9%
11,N#Cc1ccc(N2CCC(OC3CCOCC3)CC2)cc1Cl,57%
12,COCCCC1(C(=O)O)CCCN(Cc2ccccc2C)C1 (centres undefined),14.9%
13,COCCn1cc2c(n1)C(CNCc1nccs1)OCC2 (centres undefined),26.3%
14,CNC(=O)c1[nH]nc2c1CN(c1cc(C3CCCNC3)nc(C)n1)CC2 (centres undefined),55.4%
15,c1ccc(-c2cnc(CNC3CCCN(c4cccnn4)C3)o2)cc1 (centres undefined),51.2%
16,COCC1CN(c2ccc(C#N)c(Cl)c2)CCO1 (centres undefined),96.1%
17,COc1ccc(OC)c(-n2c(COC(C)C)n[nH]c2=O)c1,45.4%
18,COCC(=O)N1CCc2nc(C(=O)Nc3cccnc3)sc2CC1,-52.3%
19,CCN(CCNC(=O)c1ccccc1Br)C1CC1,-2.42%
20,COc1ccc(-c2noc(CN3CCCC3Cn3cccn3)n2)cc1 (centres undefined),29.7%
21,COc1ccccc1CNC(=O)Cn1nc(-c2ccc(F)cc2)oc1=O,-16.1%
22,CSCC(=O)N1C[C@@H]2CC[C@H]1CN(C1Cc3ccccc3C1)C2,-69.3%
23,Cn1cccc1C(=O)N1C[C@H]2CN(Cc3cccs3)C[C@H]2C1,14.9%
24,O=C(NCCNc1ncccn1)C1CC(=O)N(Cc2ccccn2)C1 (centres undefined),50.5%
25,O=C(NCC1CC1)C1=NOC2(CCN(Cc3ccsc3)C2)C1 (centres undefined),38.5%
26,CCC(C)[C@H](NC(=O)c1cc(F)ccc1-n1cnnn1)C(=O)OC (some centres undefined),46.1%

row,Structure (SMILES),INHIBITION
1,CC(O)CN(C)C(=O)CCNC(=O)OC(C)(C)C (centres undefined),44.9%
2,CCn1cc(C(=O)NC2CCN(S(C)(=O)=O)CC2)c2ccccc21,2.37%
3,Cc1cc(F)c(S(=O)(=O)Nc2ccn(CCCC#N)n2)cc1F,30.5%
4,COC1CCCOC12CCN(C(=O)NCc1ccco1)CC2 (centres undefined),4.52%
5,O=C1CC(NCc2ncc[nH]2)CN1CCc1cccc(Cl)c1 (centres undefined),39.9%
6,COCCn1cncc1CN1CCC(C(C)=O)(c2ccccc2)CC1,50.7%
7,CNC(=O)C1Cn2ccnc2C2(CCN(Cc3ccncc3)CC2)O1 (centres undefined),36.9%
8,CC(NCCCC#N)c1ccc(S(C)(=O)=O)c(F)c1 (centres undefined),19.1%
9,COc1ccc(C(=O)C2CCCN(Cc3ccncc3)C2)cc1OC (centres undefined),63%
10,Cc1c(NC(=O)NC2CN3CCC2CC3)cccc1C(=O)N1CCCC1 (centres undefined),21.5%
11,O=C(O)c1ccccc1CN1CCOC(CCc2ccncn2)C1 (centres undefined),20.8%
12,NC(=O)NC(CC(=O)NCCc1ccc(F)cc1)c1ccccc1 (centres undefined),53.8%
13,Cc1ncc(CN(C)C2CCCN(c3cccnn3)C2)s1 (centres undefined),58.3%
14,COc1ccc(CN2CCN(C(C)=O)CC3(CC(=O)N(C)C3)C2)cc1 (centres undefined),-7.6%
15,Cc1cccc(C(C(=O)NCc2cc(C)[nH]n2)N(C)C)c1 (centres undefined),3.69%
16,CSc1ccc(Cl)c(C(=O)N2CCCC(CNS(C)(=O)=O)C2)c1 (centres undefined),41.4%
17,Cc1cnc(N2CCC3(CC2)CN(Cc2cccs2)CCO3)nc1,58.3%
18,CN(CCc1ccccc1)c1cnn(CC2COCCO2)c(=O)c1 (centres undefined),-42.8%
19,CC(C)n1ccc2c(C(=O)NC3CN4CCC3CC4)cccc21 (centres undefined),50.8%
20,N#CC1(c2ccccc2)CCN(C(=O)CN2C(=O)CCNC2=O)CC1,30.1%
21,COCC1CN(C(=O)Nc2cc(Cl)ccc2F)CCO1 (centres undefined),8.13%
22,CNc1ncc(CN(C)c2nccc(CCC(F)(F)F)n2)cn1,43.1%
23,CCC(CC)(CNC(=O)OC(C)(C)C)NC(=O)c1cnccn1,67.4%
24,Cn1cnc(S(=O)(=O)N2CCSC3(CCCCC3)C2)c1,-37.8%
25,CCN(C)c1ncnc2c1CCN(Cc1ccncc1)CC2,38.3%
26,COC(=O)c1sccc1S(=O)(=O)N1CCC(Oc2cccc(C)n2)CC1,21.8%
